The supplement of paper PMC10849652
Of roughly 7,900 targets only a part is listed; those with a hit were picked by preference. About 0.6% of all pairs of compound and target were hits. A number with no mark means an inactive call.

What was measured:
Assay in all cases: log2 fold change, soluble protein after heating vs DMSO (PISA); higher = thermal stabilisation; K562 cells, 10 uM, 30 min; active = over 0.2 and 3.5 SD of the protein, either way, in both replicates (recomputed)
[1] = compound: C1=CC=C(C=C1)[C@H](COC2=CC3=C(C=C2)NC(=O)N3)NC(=O)C4=CC=CN(C4=O)CC5=CC(=C(C=C5)F)F
Summary of the method: (§1)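 Soluble protein was quantified by TMTpro 16plex LC-MS/MS after channel sums were equalised. It was obtained as the supernatant after 21,000xg for 90 min from pooled aliquots of K562 cells (2×10^6 cells/mL, 10 μM compound, 30 min) heated for 3 min across 48°C-58°C and extracted in PBS with 0.5% NP-40 at 4°C. Thermal stability values are relative to control samples and come from duplicates. They are given as log2 fold changes.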

[2] = compound: CC1=C(SC2=C1C(=N[C@H](C3=NN=C(N32)C)CC(=O)N)C4=CC=C(C=C4)Cl)C
Summary of the method: as §1

[3] = compound: CC1=C2C(=CC=C1)N=C(N(C2=O)C3=CC=CC=C3C)CN4C=NC5=C(N=CN=C54)N
Summary of the method: as §1

[4] = compound: Cc1sc2c(c1C)C(c1ccc(Cl)cc1)=N[C@@H](CC(=O)OC(C)(C)C)c1nnc(C)n1-2
Summary of the method: as §1

[5] = compound: c1ccc([C@@H]2C[C@H]2NC2CCNCC2)cc1
Summary of the method: as §1

UniProt P21127, sequence (P21127 whole entry, looked up): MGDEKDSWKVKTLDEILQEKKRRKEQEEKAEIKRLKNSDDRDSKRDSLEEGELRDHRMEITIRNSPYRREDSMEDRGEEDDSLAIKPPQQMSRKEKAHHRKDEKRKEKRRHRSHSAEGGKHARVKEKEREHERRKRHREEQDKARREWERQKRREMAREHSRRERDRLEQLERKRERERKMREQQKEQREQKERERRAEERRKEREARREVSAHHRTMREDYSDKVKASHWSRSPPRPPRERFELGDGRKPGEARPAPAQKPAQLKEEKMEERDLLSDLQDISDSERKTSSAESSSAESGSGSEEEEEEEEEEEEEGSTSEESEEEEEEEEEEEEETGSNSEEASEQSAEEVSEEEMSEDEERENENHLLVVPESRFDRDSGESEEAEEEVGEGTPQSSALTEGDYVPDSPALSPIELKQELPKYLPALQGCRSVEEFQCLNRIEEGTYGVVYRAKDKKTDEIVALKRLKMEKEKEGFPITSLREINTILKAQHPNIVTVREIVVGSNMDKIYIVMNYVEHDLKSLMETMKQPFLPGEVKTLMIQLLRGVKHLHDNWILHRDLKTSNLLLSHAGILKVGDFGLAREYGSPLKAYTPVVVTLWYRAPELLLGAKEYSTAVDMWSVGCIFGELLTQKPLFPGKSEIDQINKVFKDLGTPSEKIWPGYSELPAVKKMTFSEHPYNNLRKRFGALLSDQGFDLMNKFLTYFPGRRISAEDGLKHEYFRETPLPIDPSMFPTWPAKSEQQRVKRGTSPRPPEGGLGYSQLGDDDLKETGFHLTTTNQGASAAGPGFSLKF
UniProt P30305, sequence (P30305 whole entry, looked up): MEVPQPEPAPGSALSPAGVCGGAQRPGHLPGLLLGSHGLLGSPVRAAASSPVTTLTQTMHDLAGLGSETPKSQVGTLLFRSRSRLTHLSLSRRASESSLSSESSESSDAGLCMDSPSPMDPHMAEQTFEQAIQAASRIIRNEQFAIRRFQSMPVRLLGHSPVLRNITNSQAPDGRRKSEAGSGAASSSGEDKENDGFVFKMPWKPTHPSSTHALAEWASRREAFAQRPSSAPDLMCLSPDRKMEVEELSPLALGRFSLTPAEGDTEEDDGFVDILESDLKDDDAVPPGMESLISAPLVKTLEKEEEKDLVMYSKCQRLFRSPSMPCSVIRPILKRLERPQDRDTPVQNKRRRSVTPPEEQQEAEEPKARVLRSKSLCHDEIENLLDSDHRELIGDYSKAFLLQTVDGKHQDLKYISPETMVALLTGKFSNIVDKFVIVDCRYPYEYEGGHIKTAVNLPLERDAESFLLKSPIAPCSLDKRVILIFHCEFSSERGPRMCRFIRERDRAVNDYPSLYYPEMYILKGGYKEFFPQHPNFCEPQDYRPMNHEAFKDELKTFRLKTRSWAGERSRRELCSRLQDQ
UniProt Q96GQ5, sequence (Q96GQ5 whole entry, looked up): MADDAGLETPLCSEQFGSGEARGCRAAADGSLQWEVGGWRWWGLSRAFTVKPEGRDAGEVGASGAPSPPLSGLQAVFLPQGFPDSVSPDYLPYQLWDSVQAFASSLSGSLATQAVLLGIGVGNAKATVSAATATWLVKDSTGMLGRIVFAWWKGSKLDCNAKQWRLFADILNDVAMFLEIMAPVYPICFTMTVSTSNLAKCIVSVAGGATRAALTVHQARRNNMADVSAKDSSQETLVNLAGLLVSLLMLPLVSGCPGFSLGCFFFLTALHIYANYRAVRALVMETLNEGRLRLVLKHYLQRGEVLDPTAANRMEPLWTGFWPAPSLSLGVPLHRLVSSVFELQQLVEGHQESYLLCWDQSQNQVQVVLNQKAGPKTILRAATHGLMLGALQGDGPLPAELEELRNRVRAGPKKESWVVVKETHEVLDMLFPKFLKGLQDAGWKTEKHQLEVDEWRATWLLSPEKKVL
UniProt P11802, sequence (P11802 whole entry, looked up): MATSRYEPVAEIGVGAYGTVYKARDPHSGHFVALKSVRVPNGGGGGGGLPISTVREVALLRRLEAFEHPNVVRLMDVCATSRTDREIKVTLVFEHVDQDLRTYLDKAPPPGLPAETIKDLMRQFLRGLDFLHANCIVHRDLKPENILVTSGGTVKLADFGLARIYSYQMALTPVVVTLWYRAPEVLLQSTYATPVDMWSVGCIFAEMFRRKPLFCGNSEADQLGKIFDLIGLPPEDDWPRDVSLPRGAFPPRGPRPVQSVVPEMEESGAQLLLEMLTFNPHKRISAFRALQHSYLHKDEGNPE
UniProt Q15417, sequence (Q15417 whole entry, looked up): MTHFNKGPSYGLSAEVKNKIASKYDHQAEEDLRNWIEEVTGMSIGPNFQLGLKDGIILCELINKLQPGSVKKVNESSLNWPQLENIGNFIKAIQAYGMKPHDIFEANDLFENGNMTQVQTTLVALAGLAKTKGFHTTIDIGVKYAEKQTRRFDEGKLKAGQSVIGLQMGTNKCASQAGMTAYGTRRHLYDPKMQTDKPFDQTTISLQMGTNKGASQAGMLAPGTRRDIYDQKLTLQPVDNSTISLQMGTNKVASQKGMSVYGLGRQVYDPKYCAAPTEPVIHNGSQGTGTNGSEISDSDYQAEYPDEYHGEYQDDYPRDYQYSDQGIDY
UniProt P24863, sequence (P24863 whole entry, looked up): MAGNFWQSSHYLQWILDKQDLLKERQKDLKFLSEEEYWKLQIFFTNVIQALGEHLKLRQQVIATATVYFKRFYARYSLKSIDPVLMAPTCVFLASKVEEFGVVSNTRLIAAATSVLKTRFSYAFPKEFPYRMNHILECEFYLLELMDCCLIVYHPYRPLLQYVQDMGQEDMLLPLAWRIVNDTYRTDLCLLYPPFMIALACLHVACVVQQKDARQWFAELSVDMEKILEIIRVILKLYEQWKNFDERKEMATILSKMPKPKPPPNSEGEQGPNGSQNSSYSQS
UniProt P23786, sequence (P23786 whole entry, looked up): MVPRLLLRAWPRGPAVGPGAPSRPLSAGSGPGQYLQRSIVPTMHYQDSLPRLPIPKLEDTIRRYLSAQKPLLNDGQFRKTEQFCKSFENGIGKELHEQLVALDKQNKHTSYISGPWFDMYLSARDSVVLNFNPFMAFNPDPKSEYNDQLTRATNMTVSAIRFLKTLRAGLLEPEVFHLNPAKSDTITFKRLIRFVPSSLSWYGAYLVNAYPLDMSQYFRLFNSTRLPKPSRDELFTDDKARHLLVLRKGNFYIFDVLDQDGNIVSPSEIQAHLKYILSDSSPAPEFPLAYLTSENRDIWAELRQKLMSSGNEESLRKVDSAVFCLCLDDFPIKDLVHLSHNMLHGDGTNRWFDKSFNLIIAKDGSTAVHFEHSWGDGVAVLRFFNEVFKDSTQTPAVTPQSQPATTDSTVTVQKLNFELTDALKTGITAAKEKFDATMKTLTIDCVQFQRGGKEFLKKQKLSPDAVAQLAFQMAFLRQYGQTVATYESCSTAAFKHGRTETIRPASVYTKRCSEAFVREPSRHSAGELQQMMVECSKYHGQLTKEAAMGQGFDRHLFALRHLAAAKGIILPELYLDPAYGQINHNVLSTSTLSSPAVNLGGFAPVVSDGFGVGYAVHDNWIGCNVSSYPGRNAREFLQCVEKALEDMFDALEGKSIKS
UniProt Q9UKF6, sequence (Q9UKF6 whole entry, looked up): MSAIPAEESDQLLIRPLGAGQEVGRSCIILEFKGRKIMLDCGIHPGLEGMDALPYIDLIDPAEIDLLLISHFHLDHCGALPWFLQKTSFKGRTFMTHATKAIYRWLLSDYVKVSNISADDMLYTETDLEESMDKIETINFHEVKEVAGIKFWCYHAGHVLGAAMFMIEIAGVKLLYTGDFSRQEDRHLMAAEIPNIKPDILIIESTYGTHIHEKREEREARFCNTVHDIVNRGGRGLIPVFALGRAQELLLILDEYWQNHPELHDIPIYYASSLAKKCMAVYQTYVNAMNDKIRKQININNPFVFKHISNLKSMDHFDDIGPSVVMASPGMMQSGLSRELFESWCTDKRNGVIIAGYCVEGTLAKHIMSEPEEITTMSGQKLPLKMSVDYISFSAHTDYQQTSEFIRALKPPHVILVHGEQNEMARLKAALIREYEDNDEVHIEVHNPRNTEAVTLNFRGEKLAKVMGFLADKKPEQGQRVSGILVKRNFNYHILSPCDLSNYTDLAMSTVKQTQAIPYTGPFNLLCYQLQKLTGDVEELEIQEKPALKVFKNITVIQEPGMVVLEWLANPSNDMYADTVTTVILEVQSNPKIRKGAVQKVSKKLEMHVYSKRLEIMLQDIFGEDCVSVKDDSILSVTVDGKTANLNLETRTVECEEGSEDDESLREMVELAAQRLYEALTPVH
UniProt P45973, sequence (P45973 whole entry, looked up): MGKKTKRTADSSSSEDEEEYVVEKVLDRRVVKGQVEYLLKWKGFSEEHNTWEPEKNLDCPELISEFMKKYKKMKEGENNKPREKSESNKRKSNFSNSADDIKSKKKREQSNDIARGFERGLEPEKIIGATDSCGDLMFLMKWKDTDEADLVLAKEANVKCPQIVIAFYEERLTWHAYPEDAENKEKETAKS
UniProt Q6NZI2, sequence (Q6NZI2 whole entry, looked up): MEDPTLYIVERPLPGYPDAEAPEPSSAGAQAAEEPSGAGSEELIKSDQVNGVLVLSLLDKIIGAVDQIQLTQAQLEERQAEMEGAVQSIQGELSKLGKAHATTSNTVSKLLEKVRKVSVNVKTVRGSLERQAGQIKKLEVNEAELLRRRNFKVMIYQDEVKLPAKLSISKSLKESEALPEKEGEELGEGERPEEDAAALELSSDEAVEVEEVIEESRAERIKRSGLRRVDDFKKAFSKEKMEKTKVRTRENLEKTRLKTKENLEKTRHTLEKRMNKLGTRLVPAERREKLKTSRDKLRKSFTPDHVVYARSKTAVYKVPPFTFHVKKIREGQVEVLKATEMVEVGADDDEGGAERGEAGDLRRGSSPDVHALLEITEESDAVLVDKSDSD
UniProt Q86X83, sequence (Q86X83 whole entry, looked up): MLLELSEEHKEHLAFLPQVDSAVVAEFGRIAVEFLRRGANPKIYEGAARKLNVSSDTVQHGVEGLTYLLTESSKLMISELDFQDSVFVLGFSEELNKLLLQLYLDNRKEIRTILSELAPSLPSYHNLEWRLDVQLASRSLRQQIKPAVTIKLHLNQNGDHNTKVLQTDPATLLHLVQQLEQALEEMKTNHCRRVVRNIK

Row | Target | log2 fold change [1] | log2 fold change [2] | log2 fold change [3] | log2 fold change [4] | log2 fold change [5]
1 | CPD (UniProt O75976) | 0.008 | 0.014 | 0.044 | -0.013 | 0.053
2 | C16orf58 (UniProt Q96GQ5) | 0.023 | 0.025 | 0.088 | -0.042 | 0.013
3 | CHERP (UniProt Q8IWX8) | -0.023 | -0.07 | 0.008 | 0.101 | 0.018
4 | COMMD2 (UniProt Q86X83) | -0.029 | 0.053 | 0 | -0.199 | 0.04
5 | CIR1 (UniProt Q86X95) | -0.075 | -0.286 | -0.241 | 0.198 | 0.217
6 | CALCOCO2 isoform 4 (UniProt Q13137) | -0.036 | -0.002 | -0.04 | 0.049 | 0.026
7 | CLUH (UniProt O75153) | -0.05 | 0.027 | 0.086 | -0.016 | -0.052
8 | CSNK2B (UniProt P67870) | -0.047 | 0.043 | 0 | -0.028 | 0.018
9 | CSNK1D (UniProt P48730) | -0.08 | -0.067 | -0.192 | -0.011 | -0.015
10 | CLCN7 (UniProt P51798) | -0.018 | 0.024 | -0.054 | 0.024 | -0.032
11 | CDKN2AIP (UniProt Q9NXV6) | -0.036 | -0.044 | -0.008 | 0.021 | -0.014
12 | CSNK2A2 (UniProt P19784) | -0.025 | 0.08 | 0.052 | 0.028 | 0.012
13 | CEP128 (UniProt Q6ZU80) | -0.039 | 0.099 | 0.216 | 0.104 | 0.041
14 | CCZ1 (UniProt P86791) | 0.011 | 0.009 | 0.02 | 0.017 | -0.024
15 | CNDP2 (UniProt Q96KP4) | -0.006 | 0.039 | 0.023 | 0.009 | -0.041
16 | C4A (UniProt P0C0L4) | -0.158 | -0.067 | 0.127 | -0.101 | -0.01
17 | CCM2 isoform 2 (UniProt Q9BSQ5) | 0.013 | 0.144 | 0.046 | -0.161 | -0.046
18 | CHCHD1 (UniProt Q96BP2) | 0.07 | -0.056 | -0.031 | 0.168 | 0.021
19 | CAD (UniProt P27708) | -0.115 | 0.048 | -0.019 | -0.005 | -0.033
20 | CBX5 (UniProt P45973) | -0.001 | 0.029 | 0.05 | 0.016 | 0.008
21 | CHKA (UniProt P35790) | -0.055 | -0.023 | 0.124 | -0.004 | 0.19
22 | CPT2 (UniProt P23786) | -0.402 | 0.19 | 0.155 | -0.017 | -0.026
23 | CAVIN1 (UniProt Q6NZI2) | 0.017 | -0.127 | -0.103 | 0.101 | 0
24 | COQ9 (UniProt O75208) | -0.068 | -0.025 | 0.053 | -0.081 | 0.036
25 | CSNK1A1 (UniProt P48729) | 0.048 | 0 | 0.008 | 0.046 | 0.02
26 | CA8 (UniProt P35219) | 0.006 | 0.059 | 0.052 | 0.025 | -0.045
27 | CPSF6 isoform 2 (UniProt Q16630) | 0.036 | -0.038 | 0.048 | 0.02 | -0.016

Row | Target | log2 fold change [1] | log2 fold change [2] | log2 fold change [3] | log2 fold change [4] | log2 fold change [5]
28 | CDC25B isoform 4 (UniProt P30305) | 0.107 | 0.009 | 0.101 | – | -0.024
29 | COX5B (UniProt P10606) | 0.015 | 0.104 | -0.006 | -0.126 | -0.099
30 | CERS2 (UniProt Q96G23) | -0.033 | 0.035 | -0.012 | -0.036 | 0.048
31 | CREB3L2 (UniProt Q70SY1) | 0.331 | -0.15 | 0.296 | -0.143 | -0.247
32 | CD53 (UniProt P19397) | -0.05 | 0.142 | 0.106 | 0.083 | 0.014
33 | CMTM3 (UniProt Q96MX0) | -0.179 | -0.001 | -0.056 | 0.044 | 0.081
34 | COASY isoform 2 (UniProt Q13057) | -0.03 | 0.054 | 0.053 | -0.037 | -0.021
35 | CDK4 (UniProt P11802) | 0.012 | 0.128 | 0.119 | – | -0.165
36 | CPSF3 (UniProt Q9UKF6) | -0.016 | 0.024 | 0.036 | -0.026 | 0.009
37 | CDK17 isoform 2 (UniProt Q00537) | -0.095 | -0.006 | -0.049 | – | -0.083
38 | CBX1 (UniProt P83916) | 0.003 | 0.026 | 0.023 | -0.003 | 0.031
39 | CDK11B (UniProt P21127) | -0.05 | 0.015 | 0.137 | -0.01 | 0.059
40 | CLN5 (UniProt O75503) | -0.003 | -0.007 | – | 0.057 | -0.296
41 | C22orf39 (UniProt Q6P5X5) | 0.126 | 0.145 | – | -0.06 | -0.037
42 | CCNC (UniProt P24863) | -0.139 | -0.172 | 0.01 | – | -0.037
43 | CFAP36 isoform 2 (UniProt Q96G28) | -0.042 | 0.01 | 0.383 (active) | -0.009 | -0.158
44 | CALB1 (UniProt P05937) | 0.001 | 0.009 | -0.045 | -0.068 | 0.026
45 | CLASP2 isoform 3 (UniProt O75122) | -0.065 | 0.053 | 0.091 | -0.024 | -0.014
46 | CCDC59 (UniProt Q9P031) | 0.012 | -0.177 | -0.214 | 0.165 | 0.052
47 | CDK6 (UniProt Q00534) | -0.005 | -0.002 | 0.005 | -0.036 | -0.055
48 | CDK5RAP3 isoform 4 (UniProt Q96JB5) | -0.042 | 0.054 | 0.099 | 0 | -0.05
49 | CCNT1 (UniProt O60563) | 0.108 | -0.022 | -0.036 | 0.085 | 0.072
50 | CRYM-AS1 (UniProt A6NIL9) | -0.295 | 0.037 | 0.297 | -0.201 | -0.002
51 | CDKN1B (UniProt P46527) | -0.009 | -0.029 | -0.036 | – | -0.004
52 | CDK1 (UniProt P06493) | -0.019 | 0.036 | 0.003 | 0.019 | 0.037
53 | CDC26 (UniProt Q8NHZ8) | 0.05 | 0.027 | -0.346 | -0.038 | 0.022
54 | CNN3 (UniProt Q15417) | -0.015 | 0.18 | 0.079 | 0.035 | 0.03
